Laboratory results published in PubChem BioAssay (NCI).
The panel holds about 83,000 compounds, 20% with a hit somewhere; the sample as a whole holds those more often.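 Each cell line was grown in a 96-well plate and treated with one concentration of compound for 48 hours. Values below 10 were considered active.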 A number with no mark means an inactive call. Calls of active or inactive are those of the source.

Tested on: HL-60(TB) leukemia
Assay: NCI-60 one-dose screen, 48 h (100 = growth as untreated, 0 = no growth, -100 = all killed)
Conditions: 10 µM unless noted

Row | SMILES | growth
1 | N[C@@H]1CCC[C@H]1NCCCCN1C(=O)c2cccc3cc([N+](=O)[O-])cc(c23)C1=O | 30.5%
2 | CSc1nc(-c2cccc(NC(=O)CCl)c2)c(C#N)c(=O)n1C | -22.1% (active)
3 | CC1CN(Cc2ccccc2)C(=O)NC1=O (stereo not given) | 88.7%
4 | CCN(CC)c1ccc(/C=C/C(=O)c2cccc(NS(C)(=O)=O)c2)cc1 | 9.82% (active)
5 | COc1ccccc1C(=O)Nc1cccc(-c2cc(=O)c3c(OC)c(OC)c(OC)cc3o2)c1 | 57.7%
6 | COc1ccc2[nH]c(=O)c(/C=C/C(=O)c3ccccc3OC)cc2c1 | -2.46% (active)
7 | CCn1cnc2c1c(=O)[nH]c(=O)n2CC1CCC(CNS(=O)(=O)c2ccc(OC3CCOCC3)c(F)c2)CC1 (stereo not given) | 13.2%
8 | CN(C)C1CN(C(=O)c2cc(-c3ccc4ncnc(N5CCc6cc(F)c(Cl)cc65)c4c3)cnc2N)C1 | -1.16% (active)
9 | Cc1cc(C)c(NC(=O)c2sc3nc4c(cc3c2N)C(=O)CCC4)c(C)c1 | 14.6%
10 | CCOC(=O)c1cnn(CC(C)O)c1NC(=O)NCc1cccc(F)c1 (stereo not given) | 90.5%
11 | O=C1NC(=O)/C(=C/C=C/c2ccccc2)S1 | -29.3% (active)
12 | CCCCCCCCCCCCCC | 87%
13 | O=C(c1ccccc1)C(Br)C(Br)c1ccccc1 (stereo not given) | 39.5%
14 | Nc1cc(-c2ccccc2)ccc1O | 49.7%
15 | Cc1ccc(NC(=O)CCl)cc1Cl | 106%
16 | COc1ccc(C2=NN(C(=O)c3cc(-c4ccc(C)cc4)nc4ccccc34)C(c3cc(-c4ccccc4)nn3-c3ccccc3)C2)cc1 (stereo not given) | 90.6%
17 | COc1cccc(-c2nc3sccn3c2-c2ccnc(NCCCNS(=O)(=O)c3ccccc3)c2)c1 | -12.4% (active)
18 | CC1=C(C(=O)Nc2ccc(F)cc2)C(c2ccc(C)cc2)C2=C(CC(C)(C)CC2=O)N1 (stereo not given) | 114%
19 | O=C(O)C1CCCCN1c1nc(Cl)nc(Cl)n1 (stereo not given) | 97.8%
20 | COc1ccc(C=Nc2c(C(=O)Nc3cccc(Cl)c3C)sc3nc(C)c(C(=O)/C=C/c4ccc(OC)cc4)cc23)cc1 | 9.38% (active)

Row | SMILES | growth
21 | Cc1csc(NC(c2ccc(Br)cc2)c2c(C)nc3ccccn23)n1 (stereo not given) | 102%
22 | CCOC(=O)C1C(=O)C=C(c2cnccn2)CC1c1ccc(OC)c(OC)c1 (stereo not given) | 63.9%
23 | CCCCCCC/C=C/[C@H]1O[C@]2(O)C(=O)C=C3C[C@@H](O[C@@H]4O[C@H](CO)[C@@H](O)C(O)[C@@H]4O)C[C@@H]3[C@H]2C=C1C (stereo not given in full) | -46.4% (active)
24 | CC(=O)OC(C)COc1ccc(-c2ccccc2)cc1 (stereo not given) | 104%
25 | CC(C)(C)OC(=O)N1CCc2c(sc3ncnc(N/N=C/c4ccccc4Br)c23)C1 | 94.8%
26 | O=C1/C(=C/c2cccc(Br)c2)COc2ccc(O)c(O)c21 | -15.3% (active)
27 | COc1cccc2c1O/C(=C\c1ncc([N+](=O)[O-])n1C)C2=O | -14.8% (active)
28 | CCOC(=O)c1sc(-c2ccc(OS(=O)(=O)c3ccccc3[N+](=O)[O-])c(C=O)c2)nc1C | 73.3%
29 | COc1cc(-c2cc(/C=C/C(=O)c3ccc(Cl)c(Cl)c3)[nH]n2)cc(OC)c1OC | 87.3%
30 | C#C[C@@]1(O)[C@@H](CO)O[C@@H](n2cc(Cl)c3c(N)ncnc32)[C@@H]1O | -56.8% (active)
31 | O=C(Cn1cc(CSc2nc3ccccc3o2)nn1)Nc1ccc([N+](=O)[O-])cc1 | 98.2%
32 | Cn1c(I)c(C#C[Si](C)(C)C)c(=O)[nH]c1=O | -67.8% (active)
33 | C=C(CN1CC=CCC1)[C@@H]1CC[C@]2(C(=O)OC)CC[C@]3(C)[C@H](CC[C@@H]4[C@@]5(C)CC[C@H](OC(C)=O)C(C)(C)[C@@H]5CC[C@]43C)[C@@H]12 | 49.6%
34 | C=C1C(=O)O[C@H]2[C@H]1CC/C(COC(=O)CCCC(=O)OC/C1=C/CC[C@@]3(C)O[C@H]3[C@H]3OC(=O)C(=C)[C@@H]3CC1)=C\CC[C@@]1(C)O[C@@H]21 | -41.8% (active)
35 | CC(=O)n1nc(C(=O)OC(C)(C)c2ccccc2)c2ccccc21 | 97.5%
36 | CCCCCCCCCCCCN1C(C)=CS/C1=C\C=C\c1scc(C)[n+]1CCCCCCCCCCCC | -32.3% (active)
37 | CC(C)(C)OC(=O)CN1CCc2c(sc3ncnc(N/N=C/c4ccccc4Br)c23)C1 | 92.1%
38 | CC(C)(C)c1cc(/C=N/NC(=O)c2ccccc2NC(=O)c2cccs2)c(O)c(C(C)(C)C)c1 | 14.1%
39 | CCOC(=O)CCN(C(=O)Nc1ccccc1)C1CCCCC1 | 113%
40 | COC(=O)c1cc(Nc2ccc(O)c3c2C(=O)c2c([N+](=O)[O-])ccc(O)c2C3=O)cc(C(=O)OC)c1 | 62.3%
